Several values for one entry are separate records, joined by “and”; a condition that tells them apart may be missing. Equal values may be shown once. Among all 5,500 compounds or so, about 2,000 (36%) were called active. Another 18% or so got no clear call; they are omitted. Cut-off read from the data, not from the text of the source: active = normalized growth mostly below about 0.91 (no sharp cut-off); inconclusive = no clear call, values can overlap the other calls; inactive = mostly above about 0.92. Some of the results follow.
Assay: chemical genetic growth profiling, strain panel (AID 1159580);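 note: tested at 20 µM; growth read once vehicle control cultures reached saturation at 30 °C; 1 = growth at the plate median or of vehicle wells; lower values mean less growth of the strain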
Settings: S. cerevisiae deletion strains, growth OD

Measured: normalized growth

CC(C)(Sc1cc(C(C)(C)C)c(O)c(C(C)(C)C)c1)Sc1cc(C(C)(C)C)c(O)c(C(C)(C)C)c1
active: locus YGL086W, strain mad1, active compounds read low 1.35 [resistant]
inactive: locus YAL013W, strain DEP1, active compounds read low 1.02 | locus YAL021C, strain ccr4, active compounds read low 1.03 | locus YAL026C, strain drs2, active compounds read low 1.01 | locus YAL030W, strain snc1, active compounds read low 1 | locus YBL061C, strain skt5, active compounds read low 0.993 | locus YBR009C, strain hhf1, active compounds read low 1.02 | locus YBR021W, strain FUR4, active compounds read low 1.01 | locus YBR023C, strain chs3, active compounds read low 0.998 | locus YBR171W, strain sec66, active compounds read low 1 | locus YBR229C, strain ROT2, active compounds read low 1.01 | locus YBR231C, strain swc5, active compounds read low 0.998 | locus YBR279W, strain paf1, active compounds read low 0.993 | locus YCL011C, strain gbp2, active compounds read low 1.02 | locus YCL016C, strain dcc1, active compounds read low 1 | locus YCL029C, strain bik1, active compounds read low 1.04 | locus YCL069W, strain vba3, active compounds read low 1.01 | locus YCR088W, strain abp1, active compounds read low 1 | locus YDL005C, strain med2, active compounds read low 1.02 | locus YDL035C, strain GPR1, active compounds read low 1.02 | locus YDL040C, strain nat1, active compounds read low 0.991 | locus YDL074C, strain BRE1, active compounds read low 1.03 | locus YDL101C, strain DUN1, active compounds read low 1.02 | locus YDL134C, strain PPH21, active compounds read low 1 | locus YDL185W, strain tfp1, active compounds read low 1.02 | locus YDL192W, strain arf1, active compounds read low 1.03 | locus YDR001C, strain nth1, active compounds read low 1.02 | locus YDR069C, strain doa4, active compounds read low 0.999 | locus YDR101C, strain arx1, active compounds read low 1.02 | locus YDR137W, strain rgp1, active compounds read low 0.99 | locus YDR150W, strain NUM1, active compounds read low 1.01 | locus YDR159W, strain sac3, active compounds read low 0.989 | locus YDR162C, strain NBP2, active compounds read low 1.01 | locus YDR195W, strain ref2 1.06 | locus YDR297W, strain sur2, active compounds read low 0.99 | locus YDR318W, strain mcm21, active compounds read low 1.04 | locus YDR334W, strain swr1, active compounds read low 1.02 | locus YDR335W, strain msn5, active compounds read low 1.01 | locus YDR388W, active compounds read low 1.02 | locus YDR392W, strain spt3, active compounds read low 1.03 | locus YDR502C, strain sam2, active compounds read low 1.02 | locus YEL003W, strain gim4, active compounds read low 1.02 | locus YEL037C, strain rad23, active compounds read low 1.01 | locus YEL061C, strain CIN8 (second series), active compounds read low 1.01 | locus YEL061C, strain CIN8, active compounds read low 1.01 | locus YER015W, strain faa2, active compounds read low 1.01 | locus YER016W, strain bim1, active compounds read low 1.01 | locus YER110C, active compounds read low 1.02 | locus YER111C, strain swi4, active compounds read low 1.01 | locus YER155C, strain BEM2 (second series), active compounds read low 0.985 | locus YER155C, strain BEM2, active compounds read low 1.01 | locus YER167W, strain BCK2, active compounds read low 1.03 | locus YFR010W, strain ubp6, active compounds read low 1.04 | locus YGL078C, strain dbp3, active compounds read low 1.03 | locus YGL167C, strain pmr1, active compounds read low 0.998 | locus YGL173C, strain kem1, active compounds read low 0.986 | locus YGL227W, strain vid30, active compounds read low 1.02 | locus YGL240W, strain doc1, active compounds read low 0.958 | locus YGL248W, strain PDE1, active compounds read low 1.01 | locus YGL253W, strain hxk2, active compounds read low 1.02 | locus YGR078C, strain PAC10, active compounds read low 1.02 | locus YGR135W, strain pre9, active compounds read low 1.04 | locus YGR229C, strain SMI1, active compounds read low 1.02 | locus YGR252W, strain gcn5, active compounds read low 1.06 | locus YHR013C, strain ard1, active compounds read low 1 | locus YHR027C, strain rpn1, active compounds read low 1 | locus YHR030C, strain SLT2, active compounds read low 1.02 and 0.989 | locus YHR079C, strain IRE1 (second series), active compounds read low 1.02 | locus YHR079C, strain IRE1, active compounds read low 1 | locus YHR094C, strain hxt1, active compounds read low 1.02 | locus YHR129C, strain ARP1, active compounds read low 1.01 | locus YHR142W, strain chs7, active compounds read low 1.04 | locus YHR200W, strain rpn10, active compounds read low 1.01 | locus YIL066C, strain RNR3, active compounds read low 1.01 | locus YIL073C, strain SPO22, active compounds read low 1.05 | locus YIL125W, strain kgd1, active compounds read low 1.02 | locus YIR030C, strain dcg1, active compounds read low 1.02 | locus YJL092W, strain hpr5, active compounds read low 1.01 | locus YJL095W, strain BCK1 (second series), active compounds read low 1 | locus YJL095W, strain BCK1, active compounds read low 1.05 and 0.992 | locus YJL115W, strain asf1, active compounds read low 0.993 | locus YJL129C, strain trk1, active compounds read low 1.02 | locus YJL134W, strain LCB3, active compounds read low 1.01 | locus YJL154C, strain vps35, active compounds read low 1.01 | locus YJL164C, strain tpk1, active compounds read low 1.01 | locus YJL166W, strain qcr8, active compounds read low 1.01 | locus YJL168C, strain set2, active compounds read low 1.02 | locus YJL187C, strain SWE1 (second series), active compounds read low 1.02 | locus YJL187C, strain SWE1, active compounds read low 1 | locus YJR043C, strain POL32, active compounds read low 1.03 | locus YJR066W, strain TOR1, active compounds read low 0.9

Source: PubChem BioAssay AID1159580 (chemical genetic matrix, 2015)
